# Source: PubChem
# HCV inhibitor = blocks hepatitis C virus. hit rate 3.4% among 340,000. Huh7.5.1 HCVcc-Cre infection, luciferase reporter, 44 h. Potency, µM (top dose mostly 41.8 µM), hits mostly inhibitors. AID 651820
#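 Infectious HCV cell culture screen: compound-treated cells (1,000/well, pre-plated 4 h) are infected with HCVcc-Cre at roughly 0.5 moi and grown 44 h. Infection is quantified by luciferase signal after 15 min substrate incubation at room temperature.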
# AMA1 RON2 block = inhibitors of Plasmodium falciparum AMA1-RON2 interaction | AlphaScreen AMA1-biotinylated RON2 peptide binding | Potency, µM (doses to about 58.2 µM), usual class: inhibitors | hit rate 0.2% among 360,000 | AID 720542; also: nearly all actives have a fitted effect of over 45% in size
#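 AMA1 (3D7) with his tag at 25 nM final met compounds first, then biotinylated RON2 peptide at 25 nM; detection used donor plus acceptor beads, 10 µg/mL apiece, read by AlphaScreen after 30 min at room temperature.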
# Pf growth 48h = P. falciparum growth inhibition at 48 hours (one generation) | P. falciparum luciferase growth in erythrocytes, 48 h | AID 504832 | Potency, µM (highest dose often 28.7 µM), most hits filed as inhibitors | hit rate 5.9% among 310,000
#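 Parasite viability was followed by luminescence of a genomically integrated firefly luciferase. Cultures held 0.1% parasitemia at 2% hematocrit (final), incubated under 5% CO2 at 37 C.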
# Cycloheximide cs = counter-screen hit for Shiga toxin inhibitors, cycloheximide | cell reporter, cycloheximide protein synthesis inhibition counterscreen | max response, % | hit rate 12% among 300,000 | AID 2314; in the data active = max response mostly above about 13%, no sharp cut-off; inactive = mostly below about 14%; also: read at 38.3 µM for the half of the compounds with a filed dose
# Pf growth 96h = inhibits malaria parasite growth, 96 h. hit rate 6.9% among 320,000. P. falciparum luciferase reporter growth, 96 h. AID 504834. Potency, µM (doses to about 28.7 µM), actives largely listed as inhibitors
#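 Parasite growth measured via integrated firefly luciferase reporter in P. falciparum. Infected erythrocytes at 2% hematocrit, 0.05% parasitemia final were treated 96 hours at 37 C under 5% CO2, and luminescence was read.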
# Shiga inhibitor = inhibitors of Shiga toxin in Vero cells; Vero cells, Shiga toxin protein synthesis inhibition reporter; inhibition, % at 38.7 µM; hit rate 9.2% among 290,000; in the data active = inhibition mostly above about 28%, no sharp cut-off; inactive = mostly below about 43%
# A number is an active result; i = inactive; ? = inconclusive; nt = no result shown; [ ] = remark or other dose. This is a sample that favours compounds with a hit; in the whole collection about 21% have one here. Unless noted, calls follow the shape of the dose curve; as a rule, active = well fitted curve in the direction sought with a large enough effect; inconclusive = small, poorly fitted or top-dose-only effect, or another doubt; inactive = no such curve, though single readings can be large; an effect the other way counts as inactive or inconclusive.
SMILES,HCV inhibitor,AMA1 RON2 block,Pf growth 48h,Cycloheximide cs,Pf growth 96h,Shiga inhibitor
Cc1cccc(C)c1NC(=O)Cn1c(=O)n(CCCC(=O)NC2CCN(Cc3ccccc3)CC2)c(=O)c2ccccc21,?,i,i,i,i,i
COc1ccc(C(=O)COc2ccccc2C(=O)Nc2ccccc2)cc1,i,i,?,i,i,i
Cc1ccc([N+](=O)[O-])cc1NC(=O)c1ccoc1C,i,i,i,35,i,48
COc1ccc(CN(C(=O)c2ccc3c(c2)OCCO3)C(C(=O)NC2CCCCC2)c2ccc3ncccc3c2)cc1 (configuration not stated),i,i,?,i,9.3µM,i
CCCCCOc1ccc(CSc2ncn[nH]2)cc1,?,i,i,39,?,72
O=C(O)c1ccc(Cn2cc(/C=C\[N+](=O)[O-])c3ccccc32)o1,i,i,i,i,i,i
COc1ccccc1NC(=O)CN1C(=O)NC2(CCCc3ccccc32)C1=O (configuration not stated),i,i,i,nt,?,nt
COc1cccc(Nc2c(F)c(OC)c(F)c(F)c2C(=O)O)c1,i,i,i,i,i,i
NC(=Nc1ccc(Br)cc1)c1ccccc1,i,i,i,20,i,76
CCCc1nc2oc3c(OC)ncnc3c2c2c1COC(C)(C)C2,?,i,nt,i,6.6µM,i
CCCC(=O)Nc1ccc(-c2csc(-c3cccnc3)n2)cc1,?,i,i,i,i,i
CN(CC(=O)NCCN1CCN(Cc2ccccc2)CC1)S(=O)(=O)c1cccc2nsnc12,i,i,?,i,i,i
COC(=O)c1ccccc1NC(=O)Cn1c(=O)n(CCC(=O)NC2CCN(Cc3ccccc3)CC2)c(=O)c2ccccc21,i,i,i,i,9.3µM,i
O=C(Nc1cccc(C(=O)N2CCN(c3cccc(Cl)c3)CC2)c1)c1ccccc1,14µM,i,i,i,i[1.15 µM],i
Fc1ccccc1Nc1nc2ccccc2n2nnnc12,i,i,nt,40.5,i,i
COc1ccccc1NC(=O)C(=O)N1CCCC1,i,i,i,18.8,?,60.4
O=C(NCCc1ccccc1F)c1cccc2cccnc12,i,i,?,52,i,82
O=C(N/N=C1\CCc2ccccc21)c1ccccc1Cl,i,i,i,53,i,96
O=C(CCn1c(=S)oc2ccccc21)Nc1cc([N+](=O)[O-])ccc1F,i,i,8.3µM,i,i,i
O=C(COC(=O)/C=C/c1ccco1)NCCN1C(=O)CSC1=O,i,i,nt,nt,nt,nt
CN(C)CCNC(=O)Cn1c(=O)c2cccn2c2ccc(F)cc21,i,i,i,i,?,i
CCCCc1ccc(/C(C)=N/Nc2cc(N3CCOCC3)nc(C)n2)cc1,?,i,?,i,i,nt
Cn1c(SCC(=O)Nc2nccs2)nnc1-c1ccncc1,i,i,i,i,i,i
N/C(=N\OC(=O)c1cccc(F)c1)c1ccccn1,i,i,i,i,?,i
FC(F)(F)c1ccccc1N1CC1c1ccncc1 (configuration not stated),i,i,nt,i,i,i
SMILES,HCV inhibitor,AMA1 RON2 block,Pf growth 48h,Cycloheximide cs,Pf growth 96h,Shiga inhibitor
CCc1nnc(NC(=O)c2ccc(S(=O)(=O)N(CC)Cc3ccccc3)cc2)o1,?,i,i,i,i,i
CCCCCCSc1ccc(-c2nc3ccc(C)cn3c2NCc2ccccc2)cc1,i,i,?,nt,?,nt
CC(C)CCNC(=O)C(=O)Nc1ccc2c(c1)N(S(=O)(=O)c1cccs1)CCC2,?,i,5.9µM,nt,?,nt
COCCOC(=O)c1c(C)n(C)c2ccc(OC(=O)N3CCOCC3)cc12,i,i,i,i,?,i
Cc1ccc(S(=O)(=O)N2CCOCC2)cc1C(=O)N1CCC(Cc2ccccc2)CC1,i,i,i,i,i,i
C/C(=N\NC(=O)c1c(C)nc2ccccn12)c1ccc(O)cc1O,6.3µM,i,?,i,3.3µM,i
c1cc[n+](CCC[n+]2ccccc2)cc1,i,i,i,i,i,i
O=C(NCc1ccccn1)Nc1cc(Cl)ccc1Cl,i,i,i,i,?,90
CCC(=O)N(CCc1ccccc1)Cc1cc2cc(OC)ccc2[nH]c1=O,i,i,2.1µM,i,i,i
Cc1ccc(CNc2ccc3c(c2)nc(C)n3C)cc1,i,i,i,30.2,?,nt
COc1ccc(NC(=O)Cn2nnc(C(=O)NCCc3ccc(OC)c(OC)c3)c2N)c(OC)c1,?,i,i,i,i,i
